The panel holds about 83,000 compounds, 20% with a hit somewhere; the sample as a whole holds those more often.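 Assay: single dose, 48 h. Readout: percent growth (0 = no net growth; negative = cell death). Active: <10.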 A number with no mark means an inactive call. Active and inactive are the calls of the source.
test system: RXF 393 renal; assay: NCI-60 one-dose screen, 48 h (100 = growth as untreated, 0 = no growth, -100 = all killed); details: 10 µM

| SMILES | growth |
| --- | --- |
| COc1cccc(C2C(C#N)=C(N)Oc3cc(N)ccc32)c1 (centres undefined) | -7.34% (active) |
| COc1cc(/C=C/c2cc(/C=C/c3ccc(O)c(OC)c3)[nH]c(=O)n2)ccc1O | 23.7% |
| COc1ccc2nc(-c3ccc(Cl)cc3)cc(-c3nnc(SC/C(=N\O)c4ccccc4)n3-c3ccccc3)c2c1 | 66.7% |
| CCOC(=O)CN(c1sc(C)c(C)c1C(=O)OCC)S(=O)(=O)c1ccc(C)cc1 | 92.1% |
| COc1ccc(/C=C2/SC(=S)NC2=O)c(OC)c1OC | 81.5% |
| CC(C)(C)OC(=O)N1CCc2c(sc3ncnc(N/N=C/c4ccccc4Br)c23)C1 | 81.8% |
| NC(CSC(c1ccccc1)(c1ccccc1)c1cccc2ccccc12)C(=O)O (centres undefined) | 94.2% |
| CN(C)CCCOc1ccccc1NC1=C(Cl)C(=O)C(Nc2ccccc2OCCCN(C)C)=C(Cl)C1=O | -98.2% (active) |
| NS(=O)(=O)c1ccc(Br)cc1 | 113% |
| CN(C)CCCOc1ccc(NC2=C(Cl)C(=O)C(Nc3ccc(OCCCN(C)C)cc3)=C(Cl)C2=O)cc1 | -97.9% (active) |
| COc1ccc(-c2n[nH]nc2-c2cc(OC)c3c(c2OC)OCO3)cc1 | -9.08% (active) |
| C=CCn1c(SCC(=O)Nc2ccc(C(=O)/C=C/c3cc(OC)c(OC)c(OC)c3)cc2)nnc1-c1cc(-c2ccc(Cl)cc2)nc2ccccc12 | 59.4% |
| COc1ccc(C2=Cn3c(CCC(=O)c4nc5ccccc5[nH]4)nnc3SC2)cc1 | 112% |
| CCN1CCN(CCC(=O)Nc2cccc(-n3cc(-c4ccncc4)c(-c4ccc(Cl)c(OC)c4)n3)c2)CC1 | -7.05% (active) |

Reference: PubChem BioAssay (NCI)
